Measurements taken from ChEMBL document CHEMBL2218924, “A broad activity screen in support of a chemogenomic map for kinase signalling research and drug discovery” (Biochem J, 2013).

What was measured:
[1] = biological target: Tyrosine-protein kinase Fer (Homo sapiens) (UniProt P16591); conditions: at 10 µM
[2] = biological target: Tyrosine-protein kinase Fes/Fps (Homo sapiens) (UniProt P07332); conditions: at 1 µM
[3] = biological target: Tyrosine-protein kinase Fes/Fps (Homo sapiens) (UniProt P07332); conditions: at 10 µM
[4] = biological target: Tyrosine-protein kinase Fgr (Homo sapiens) (UniProt P09769); conditions: at 1 µM
Chain of Tyrosine-protein kinase Fgr (Homo sapiens) (P09769 2-529 limits assumed): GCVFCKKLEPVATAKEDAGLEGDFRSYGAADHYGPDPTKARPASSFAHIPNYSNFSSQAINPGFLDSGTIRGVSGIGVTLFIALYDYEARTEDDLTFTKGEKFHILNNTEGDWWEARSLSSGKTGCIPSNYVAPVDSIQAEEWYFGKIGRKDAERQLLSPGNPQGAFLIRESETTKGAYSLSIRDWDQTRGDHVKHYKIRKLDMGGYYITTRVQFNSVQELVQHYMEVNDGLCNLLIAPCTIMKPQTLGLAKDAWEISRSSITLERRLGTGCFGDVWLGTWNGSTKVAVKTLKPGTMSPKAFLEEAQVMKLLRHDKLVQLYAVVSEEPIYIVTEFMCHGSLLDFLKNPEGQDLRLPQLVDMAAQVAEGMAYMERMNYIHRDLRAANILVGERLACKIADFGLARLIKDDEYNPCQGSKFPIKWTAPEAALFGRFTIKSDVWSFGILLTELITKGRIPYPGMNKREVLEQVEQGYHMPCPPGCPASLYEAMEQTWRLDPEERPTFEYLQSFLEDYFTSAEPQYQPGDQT

[5] = biological target: Tyrosine-protein kinase Fgr (Homo sapiens) (UniProt P09769); conditions: at 10 µM
[6] = biological target: Vascular endothelial growth factor receptor 1 (Homo sapiens) (UniProt P17948); conditions: at 1 µM
[7] = biological target: Vascular endothelial growth factor receptor 1 (Homo sapiens) (UniProt P17948); conditions: at 10 µM
[8] = biological target: Receptor-type tyrosine-protein kinase FLT3 (Homo sapiens) (UniProt P36888); conditions: at 10 µM
Chain of Receptor-type tyrosine-protein kinase FLT3 (Homo sapiens) (P36888 whole entry): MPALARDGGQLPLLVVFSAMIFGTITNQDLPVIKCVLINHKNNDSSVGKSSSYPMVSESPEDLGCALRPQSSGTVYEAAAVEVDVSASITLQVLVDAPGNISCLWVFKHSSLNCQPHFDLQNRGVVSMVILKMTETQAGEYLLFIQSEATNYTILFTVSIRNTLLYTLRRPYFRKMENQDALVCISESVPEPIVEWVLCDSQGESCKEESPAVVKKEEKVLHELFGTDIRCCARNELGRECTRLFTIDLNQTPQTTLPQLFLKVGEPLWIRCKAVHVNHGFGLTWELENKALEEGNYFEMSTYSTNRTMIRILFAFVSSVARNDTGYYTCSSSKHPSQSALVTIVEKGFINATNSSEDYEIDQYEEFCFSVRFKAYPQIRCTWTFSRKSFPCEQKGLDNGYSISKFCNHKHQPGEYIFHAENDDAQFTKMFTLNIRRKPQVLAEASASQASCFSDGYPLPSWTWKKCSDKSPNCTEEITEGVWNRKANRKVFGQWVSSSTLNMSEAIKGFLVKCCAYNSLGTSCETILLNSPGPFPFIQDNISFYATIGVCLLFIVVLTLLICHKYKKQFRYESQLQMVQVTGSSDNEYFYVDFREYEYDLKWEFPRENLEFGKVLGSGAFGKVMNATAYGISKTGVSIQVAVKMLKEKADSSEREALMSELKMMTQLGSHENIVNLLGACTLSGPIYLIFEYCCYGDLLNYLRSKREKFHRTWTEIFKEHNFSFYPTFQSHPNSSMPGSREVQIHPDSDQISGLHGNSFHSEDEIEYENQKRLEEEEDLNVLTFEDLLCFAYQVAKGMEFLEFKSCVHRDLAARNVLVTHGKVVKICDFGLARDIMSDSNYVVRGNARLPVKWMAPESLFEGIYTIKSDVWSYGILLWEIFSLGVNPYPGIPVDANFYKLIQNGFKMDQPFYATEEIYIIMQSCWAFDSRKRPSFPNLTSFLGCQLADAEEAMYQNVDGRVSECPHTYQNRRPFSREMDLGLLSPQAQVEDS

[9] = biological target: Vascular endothelial growth factor receptor 3 (Homo sapiens) (UniProt P35916); conditions: at 1 µM
[10] = biological target: Vascular endothelial growth factor receptor 3 (Homo sapiens) (UniProt P35916); conditions: at 10 µM
[11] = biological target: Macrophage colony-stimulating factor 1 receptor (Homo sapiens) (UniProt P07333); conditions: at 1 µM
[12] = biological target: Macrophage colony-stimulating factor 1 receptor (Homo sapiens) (UniProt P07333); conditions: at 10 µM
[13] = biological target: Tyrosine-protein kinase Fyn (Homo sapiens) (UniProt P06241); conditions: at 1 µM
Chain of Tyrosine-protein kinase Fyn (Homo sapiens) (P06241 2-537 limits assumed): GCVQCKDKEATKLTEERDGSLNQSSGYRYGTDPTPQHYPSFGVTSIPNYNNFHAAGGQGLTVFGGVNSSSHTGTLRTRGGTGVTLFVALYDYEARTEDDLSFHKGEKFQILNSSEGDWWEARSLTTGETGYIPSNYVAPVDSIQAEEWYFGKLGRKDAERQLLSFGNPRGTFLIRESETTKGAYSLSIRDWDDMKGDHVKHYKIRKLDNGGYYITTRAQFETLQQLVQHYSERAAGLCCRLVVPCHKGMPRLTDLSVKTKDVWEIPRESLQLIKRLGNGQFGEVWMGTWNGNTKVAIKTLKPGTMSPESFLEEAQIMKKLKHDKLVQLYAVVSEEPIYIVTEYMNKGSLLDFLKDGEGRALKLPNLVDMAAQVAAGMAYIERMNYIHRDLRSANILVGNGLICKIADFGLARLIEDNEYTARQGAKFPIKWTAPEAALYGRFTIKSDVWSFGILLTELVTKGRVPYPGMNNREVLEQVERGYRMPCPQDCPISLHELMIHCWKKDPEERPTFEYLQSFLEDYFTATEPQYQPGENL

[14] = biological target: Tyrosine-protein kinase Fyn (Homo sapiens) (UniProt P06241); conditions: at 10 µM
[15] = biological target: T1, Mitogen-activated protein kinase kinase kinase kinase 2 (Homo sapiens) (UniProt Q12851); conditions: at 1 µM
T1 sequence (whole entry): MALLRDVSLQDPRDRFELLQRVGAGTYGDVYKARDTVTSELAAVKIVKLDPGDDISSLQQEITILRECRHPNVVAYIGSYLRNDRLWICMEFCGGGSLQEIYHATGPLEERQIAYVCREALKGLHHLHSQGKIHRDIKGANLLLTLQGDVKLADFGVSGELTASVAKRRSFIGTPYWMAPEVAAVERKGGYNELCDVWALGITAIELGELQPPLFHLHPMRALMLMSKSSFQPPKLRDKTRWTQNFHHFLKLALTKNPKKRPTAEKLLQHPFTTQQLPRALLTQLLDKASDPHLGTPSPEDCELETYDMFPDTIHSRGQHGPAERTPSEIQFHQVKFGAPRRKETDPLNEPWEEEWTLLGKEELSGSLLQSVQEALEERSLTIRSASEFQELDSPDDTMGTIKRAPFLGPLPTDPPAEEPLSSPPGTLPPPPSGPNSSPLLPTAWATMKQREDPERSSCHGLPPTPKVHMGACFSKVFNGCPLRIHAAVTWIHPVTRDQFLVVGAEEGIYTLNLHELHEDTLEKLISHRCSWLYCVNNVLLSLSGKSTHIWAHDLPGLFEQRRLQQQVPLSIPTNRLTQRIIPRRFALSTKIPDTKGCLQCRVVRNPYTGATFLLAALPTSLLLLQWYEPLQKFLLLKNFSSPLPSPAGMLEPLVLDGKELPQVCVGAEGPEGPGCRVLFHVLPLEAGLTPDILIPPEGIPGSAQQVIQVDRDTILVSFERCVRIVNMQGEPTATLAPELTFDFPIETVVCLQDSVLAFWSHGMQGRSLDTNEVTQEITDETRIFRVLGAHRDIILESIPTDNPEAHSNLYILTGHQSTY

[16] = biological target: T1, Mitogen-activated protein kinase kinase kinase kinase 2 (Homo sapiens); conditions: at 10 µM
[17] = biological target: G protein-coupled receptor kinase 5 (Homo sapiens) (UniProt P34947); conditions: at 1 µM
Chain of G protein-coupled receptor kinase 5 (Homo sapiens) (P34947 whole entry, looked up): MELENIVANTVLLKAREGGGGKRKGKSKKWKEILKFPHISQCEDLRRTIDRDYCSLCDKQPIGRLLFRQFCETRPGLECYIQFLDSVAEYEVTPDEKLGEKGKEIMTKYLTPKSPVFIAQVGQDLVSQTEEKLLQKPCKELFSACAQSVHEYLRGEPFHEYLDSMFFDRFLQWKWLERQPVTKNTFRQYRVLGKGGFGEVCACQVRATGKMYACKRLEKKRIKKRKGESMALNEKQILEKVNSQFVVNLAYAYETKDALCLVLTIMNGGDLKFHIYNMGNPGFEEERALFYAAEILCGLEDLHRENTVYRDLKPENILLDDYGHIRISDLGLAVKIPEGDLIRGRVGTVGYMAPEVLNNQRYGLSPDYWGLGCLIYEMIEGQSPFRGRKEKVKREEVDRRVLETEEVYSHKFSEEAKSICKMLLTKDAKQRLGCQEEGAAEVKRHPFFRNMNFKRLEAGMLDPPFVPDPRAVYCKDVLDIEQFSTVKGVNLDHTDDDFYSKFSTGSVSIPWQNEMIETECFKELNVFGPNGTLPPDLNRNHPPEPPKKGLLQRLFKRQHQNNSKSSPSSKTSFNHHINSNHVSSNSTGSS

[18] = biological target: G protein-coupled receptor kinase 5 (Homo sapiens) (UniProt P34947); conditions: at 10 µM
[19] = biological target: G protein-coupled receptor kinase 6 (Homo sapiens) (UniProt P43250); conditions: at 1 µM
Chain of G protein-coupled receptor kinase 6 (Homo sapiens) (P43250 whole entry, looked up): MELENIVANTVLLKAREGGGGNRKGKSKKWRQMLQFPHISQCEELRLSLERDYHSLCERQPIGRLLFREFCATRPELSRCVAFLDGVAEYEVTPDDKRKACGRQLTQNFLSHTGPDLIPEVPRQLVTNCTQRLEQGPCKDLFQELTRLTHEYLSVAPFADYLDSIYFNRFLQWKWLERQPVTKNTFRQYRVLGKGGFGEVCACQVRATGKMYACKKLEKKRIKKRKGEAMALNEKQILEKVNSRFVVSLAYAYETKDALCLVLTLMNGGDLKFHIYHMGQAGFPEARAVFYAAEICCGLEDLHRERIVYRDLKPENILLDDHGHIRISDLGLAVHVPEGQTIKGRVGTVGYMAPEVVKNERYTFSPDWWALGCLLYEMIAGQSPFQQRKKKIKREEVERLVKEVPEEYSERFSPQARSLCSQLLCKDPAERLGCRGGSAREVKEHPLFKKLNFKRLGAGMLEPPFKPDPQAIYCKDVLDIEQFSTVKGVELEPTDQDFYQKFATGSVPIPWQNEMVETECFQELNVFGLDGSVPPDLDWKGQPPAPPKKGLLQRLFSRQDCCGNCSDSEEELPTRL

[20] = biological target: Receptor-type tyrosine-protein kinase FLT3 (Homo sapiens) (UniProt P36888); conditions: at 1 µM

Chain of Tyrosine-protein kinase Fer (Homo sapiens) (P16591 whole entry, looked up): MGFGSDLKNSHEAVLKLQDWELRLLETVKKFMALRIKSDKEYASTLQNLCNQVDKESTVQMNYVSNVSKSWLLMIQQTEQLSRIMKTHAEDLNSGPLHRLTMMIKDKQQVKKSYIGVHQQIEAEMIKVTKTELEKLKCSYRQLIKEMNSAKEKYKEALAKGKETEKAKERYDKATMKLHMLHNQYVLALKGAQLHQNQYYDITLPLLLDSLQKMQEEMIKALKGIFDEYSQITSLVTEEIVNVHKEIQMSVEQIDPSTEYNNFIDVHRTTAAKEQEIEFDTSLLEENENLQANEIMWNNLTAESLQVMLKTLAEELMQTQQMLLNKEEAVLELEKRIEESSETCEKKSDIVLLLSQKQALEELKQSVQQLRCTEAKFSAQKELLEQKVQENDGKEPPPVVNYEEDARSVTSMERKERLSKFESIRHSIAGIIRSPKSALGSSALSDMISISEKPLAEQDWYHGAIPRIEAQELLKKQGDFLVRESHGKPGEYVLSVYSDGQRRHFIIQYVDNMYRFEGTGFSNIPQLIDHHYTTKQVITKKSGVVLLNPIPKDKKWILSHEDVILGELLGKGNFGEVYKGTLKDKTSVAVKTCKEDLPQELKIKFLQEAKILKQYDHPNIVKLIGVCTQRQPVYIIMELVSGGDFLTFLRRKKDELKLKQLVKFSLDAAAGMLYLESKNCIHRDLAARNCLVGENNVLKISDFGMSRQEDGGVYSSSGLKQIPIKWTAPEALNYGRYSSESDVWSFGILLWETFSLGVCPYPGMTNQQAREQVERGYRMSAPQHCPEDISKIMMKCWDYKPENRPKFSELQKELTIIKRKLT
Chain of Tyrosine-protein kinase Fes/Fps (Homo sapiens) (P07332 whole entry): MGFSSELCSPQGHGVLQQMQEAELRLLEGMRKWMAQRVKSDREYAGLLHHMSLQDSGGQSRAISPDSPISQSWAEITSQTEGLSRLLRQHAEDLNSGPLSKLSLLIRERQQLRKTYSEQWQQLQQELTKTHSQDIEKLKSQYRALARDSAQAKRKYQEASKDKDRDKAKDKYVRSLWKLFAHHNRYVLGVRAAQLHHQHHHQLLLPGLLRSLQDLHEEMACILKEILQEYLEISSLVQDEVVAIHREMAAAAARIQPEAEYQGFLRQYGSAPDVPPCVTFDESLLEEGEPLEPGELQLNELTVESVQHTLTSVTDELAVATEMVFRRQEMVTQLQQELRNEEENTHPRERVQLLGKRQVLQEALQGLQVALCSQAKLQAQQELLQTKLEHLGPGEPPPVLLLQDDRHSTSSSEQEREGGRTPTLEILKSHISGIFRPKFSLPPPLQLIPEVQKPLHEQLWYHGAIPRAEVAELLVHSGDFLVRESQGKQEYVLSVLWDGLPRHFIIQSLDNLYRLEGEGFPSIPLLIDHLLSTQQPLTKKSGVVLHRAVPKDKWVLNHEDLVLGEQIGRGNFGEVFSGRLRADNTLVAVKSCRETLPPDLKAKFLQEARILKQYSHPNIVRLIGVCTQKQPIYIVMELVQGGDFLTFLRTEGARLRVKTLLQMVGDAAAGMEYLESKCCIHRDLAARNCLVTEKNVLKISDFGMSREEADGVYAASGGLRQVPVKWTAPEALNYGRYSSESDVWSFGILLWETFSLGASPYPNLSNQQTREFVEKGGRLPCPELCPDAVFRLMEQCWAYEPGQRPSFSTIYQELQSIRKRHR

SMILES | residual activity [1] [%] | residual activity [2] [%] | residual activity [3] [%] | residual activity [4] [%] | residual activity [5] [%] | residual activity [6] [%] | residual activity [7] [%] | residual activity [8] [%] | residual activity [9] [%] | residual activity [10] [%] | residual activity [11] [%] | residual activity [12] [%] | residual activity [13] [%] | residual activity [14] [%] | residual activity [15] [%] | residual activity [16] [%] | residual activity [17] [%] | residual activity [18] [%] | residual activity [19] [%] | residual activity [20] [%]
C[S+]([O-])c1ccc(-c2nc(-c3ccc(F)cc3)c(-c3ccncc3)[nH]2)cc1 (stereo unspecified) | 109 | 112 | 105 | 87 | 51 | 101 | 39 | 82 | 93 | 42 | 109 | 52 | 76 | 35 | 104 | 100 | 109 | 104 | 107 | 
Cn1c2ccccc2c2c3c(c4c5ccccc5n(CCC#N)c4c21)CNC3=O |  |  |  |  |  |  |  |  |  |  |  |  |  |  |  |  | 69 |  |  | 
O=C1NC(=O)c2c1c1c3ccccc3n3c1c1c2c2ccccc2n1C1CCC3O1 | 20 | 90 | 99 |  |  | 7 | 4 | 3 | 0 | 2 | 30 | 26 | 81 | 75 | 20 | 10 |  |  |  | 24
O=C1c2ccccc2-c2nc3nnnn3nc21 | 103 |  |  | 104 | 78 |  |  | 78 |  | 70 |  |  |  |  |  |  | 107 | 77 |  | 103
O=[N+]([O-])/C=C/c1ccc2c(c1)OCO2 | 98 | 113 | 77 | 90 | 92 | 97 | 91 | 69 | 88 | 95 | 87 | 100 | 105 | 92 | 92 | 86 | 106 | 91 | 105 | 95
CCn1cnc2c(Nc3cccc(Cl)c3)nc(N[C@@H]3CCCC[C@@H]3N)nc21 | 39 | 55 | 9 | 18 | 3 | 63 | 15 | 1 | 50 | 2 | 54 | 11 | 8 | 0 | 43 | 7 | 96 | 66 | 91 | 18
COc1ccc2c(c1)/C(=C/c1cnc[nH]1)C(=O)N2 |  |  |  | 69 | 16 |  |  | 0 |  |  | 41 | 14 | 67 | 25 | 23 | 3 |  |  |  | 10
O=C(Nc1nc2ccccc2n1CCN1CCOCC1)c1cccc([N+](=O)[O-])c1 |  |  |  |  |  |  |  |  |  |  |  |  |  |  |  |  | 107 |  |  | 
COc1ccc2c(c[n+](C)c3c4cc5c(cc4ccc23)OCO5)c1OC | 80 | 121 | 76 |  | 77 | 96 | 47 | 75 | 85 | 62 | 87 | 74 | 92 | 63 |  | 72 |  | 82 | 96 | 92
